This is part of a sample that, as a whole, favours compounds with a hit. Of some 79,000 tested, about 15% had one in any assay. Unmarked numbers belong to inactive results. Calls of active or inactive are those of the source. Rule as the data show it: active = growth inhibition above about 70%; inactive = the rest.

Assay [1] is described as follows: NCI Yeast Anticancer Drug Screen. Data for the rad50 strain (AID 155).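 Also: 0% = growth of vehicle-only cultures of the same strain.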 As to conditions: S. cerevisiae rad50 strain growth inhibition; at 50.0 µM; stronger effect = higher value. Summed up:
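Readout: growth inhibition relative to vehicle-treated cultures. Compound exposure was carried out in a genetically defined yeast strain deficient in DNA damage repair.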

The nature of assay [2]: NCI Yeast Anticancer Drug Screen. Data for the mec2-1 strain (AID 157). As to conditions: S. cerevisiae mec2-1 strain, at 50.0 µM, stronger effect = higher value. Summed up:
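mec2-1 yeast strain, carrying an alteration in DNA damage repair or cell cycle control, was exposed to compounds; growth inhibition was measured relative to vehicle-treated controls.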

Assay [3] in a line: NCI Yeast Anticancer Drug Screen. Data for the sgs1 mgt1 strain (AID 161).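 Also: 0% = growth of cultures given vehicle only.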 As to conditions: S. cerevisiae sgs1 mgt1 strain, at 50.0 µM, stronger effect = higher value. Summed up:
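Growth of a repair-deficient yeast mutant was monitored after compound treatment and expressed as inhibition relative to vehicle-treated cultures.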

A short description of assay [4]: NCI Yeast Anticancer Drug Screen. Data for the cln2 rad14 strain (AID 165).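 Also: 0% = growth equal to vehicle treated cultures.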 As to conditions: S. cerevisiae cln2 rad14 strain, at 50.0 µM, stronger effect = higher value. Summed up: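 Yeast carrying cln2 and rad14 alterations (cell cycle control and DNA damage repair) were exposed to compounds. Growth inhibition was measured against vehicle-treated controls.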
Assay [5] is described as follows: NCI Yeast Anticancer Drug Screen. Data for the bub3 strain (AID 167). As to conditions: S. cerevisiae bub3 mutant strain, at 50.0 µM, stronger effect = higher value. The procedure, abridged: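 Readout: yeast growth inhibition, expressed relative to vehicle-only wells. The test organism is a mutant strain from a panel with lesions in DNA repair or checkpoint genes.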
Assay [6] in a line: NCI Yeast Anticancer Drug Screen. Data for the mlh1 rad18 strain (AID 175). As to conditions: S. cerevisiae mlh1 rad18 strain growth inhibition; at 50.0 µM; stronger effect = higher value. Summed up:
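Growth inhibition of the yeast strain was measured after compound exposure and expressed relative to vehicle-treated controls. The strain carries defined defects in DNA damage repair.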

Regarding `O=CNc1cc([N+](=O)[O-])ccc1OCc1ccccc1`, the growth inhibition in assay [1] was 13.6%; in assay [2] it was 1.6%; in assay [3], -0.75%; in assay [4], 4.6%; in assay [5] it was 12.2%; in assay [6], -21.9%.

As to `CCCCCCCCCCCCCCCCN(O)C(=O)c1cnc[nH]1`, the growth inhibition in assay [1] is 29.8%; in assay [2], 26.6%; in assay [3], 30.2%; in assay [4] it was 25.4%; in assay [5], 11.1%; in assay [6], 22.6%.

Turning to `[CH3][Ga]([CH3])[O]c1ccccc1C=O`, the growth inhibition in assay [1] was -3.6%; in assay [2], -17.6%; in assay [3], -10.8%; in assay [4] it was -80.7%; in assay [5], -30.3%; in assay [6], -21.4%.

With `CCc1ccccc1NC(=O)CC1NC(=O)CS1` (stereo unspecified), the growth inhibition in assay [1] is -8.95%; in assay [2] it was -9.3%; in assay [3] it was 4.4%; in assay [4], 9.9%; in assay [5], -30.4%; in assay [6], -21.4%.

Take `CC(=O)OCCn1cnc2c(NCC=C(C)C)ncnc21`: the growth inhibition in assay [1] was -28.4%; in assay [2], -12.4%; in assay [3], -40%; in assay [4] it was 0.75%; in assay [5], 7.5%; in assay [6], -45%.

For the molecule `c1ccc2c(c1)CCc1ccccc1N2`, the growth inhibition in assay [1] is 1.65%; in assay [2], 13.8%; in assay [3] it was -28.9%; in assay [4], 6.45%; in assay [5] it was 15.1%; in assay [6], -3.4%.

`COc1ccc(Cc2ccccc2)cc1`: the growth inhibition was -2% in assay [1]; -13.2% in assay [2]; 17.4% in assay [3]; 7.8% in assay [4]; -4.55% in assay [5]; 6.65% in assay [6].

`COc1cc2cccc(N=Cc3cccc(OC)c3OC(C)C)c2cc1OC`: the growth inhibition in assay [1] was -20.9%; in assay [2], -13.2%; in assay [3], 11.6%; in assay [4], 16.1%; in assay [5], -4.6%; in assay [6], -8.6%.

Regarding `C=CCOCc1ccc(C(C)(C)CC(C)(C)C)cc1`, the growth inhibition in assay [1] is -5.25%; in assay [2] it was 13.5%; in assay [3] it was 8.6%; in assay [4], -75.5%; in assay [5], 16.1%; in assay [6], 15.7%.

`COc1ccc(COCC[C@H](C)OC2OC(CO)C(O)C(O)C2O)cc1` (stereo partly specified): the growth inhibition in assay [1] is 13.9%; in assay [2] it was -8.75%; in assay [3] it was -12.9%; in assay [4], -6.2%; in assay [5] it was 5.25%; in assay [6], -71%.

`CC(SC(=S)N1CCOCC1)c1cc2oc(=O)n(C)c2cc1Cl` (stereo unspecified): the growth inhibition is 2.4% in assay [1]; 7.95% in assay [2]; 8.35% in assay [3]; -5.15% in assay [4]; 24.8% in assay [5]; 20.5% in assay [6].

As for `CCOC(=O)NC(=O)c1cn(CCCOC(=O)CCCCCCCCC(=O)OCCCn2cc(C(=O)NC(=O)OCC)c(=O)n(C)c2=O)c(=O)n(C)c1=O`, the growth inhibition in assay [1] was -16.4%; in assay [2], -25.1%; in assay [3] it was -25.2%; in assay [4], 6%; in assay [5], 4.3%; in assay [6] it was -23.7%.

For `CCCCCCn1c(=O)cc2n(c1=O)CCC2`, the growth inhibition was 30% in assay [1]; 11.3% in assay [2]; 22.1% in assay [3]; 11.1% in assay [4]; 3.5% in assay [5]; -3.4% in assay [6].

Consider `CC1(C)COC(c2c(F)cccc2Cl)=N1`, for which the growth inhibition in assay [1] was 3%; in assay [2] it was -13.8%; in assay [3], 6.2%; in assay [4], 22.4%; in assay [5], 11.7%; in assay [6], 13.2%.

With `Nc1ccc(CC(N)C(=O)O)cc1` (stereo unspecified), the growth inhibition in assay [1] is -2.7%; in assay [2], -12.8%; in assay [3], -22.3%; in assay [4] it was -5.6%; in assay [5], -6.55%; in assay [6], -13.3%.

Consider `C/C(=N\N(C)/C=N/S(C)(=O)=O)c1ccccc1`, for which the growth inhibition in assay [1] was 7.85%; in assay [2], 9.5%; in assay [3] it was 24.5%; in assay [4], 74.5% (active); in assay [5] it was -2.9%; in assay [6], -3.25%.

With `CC(C)=NNC(=O)c1ccc([N+](=O)[O-])cc1`, the growth inhibition in assay [1] was 9.35%; in assay [2], 0.95%; in assay [3] it was 2.1%; in assay [4], 5.1%; in assay [5], 3.65%; in assay [6], 10.4%.

`O=C(OC1COC(OCc2ccccc2)C(OC(=O)c2ccccc2)C1OC(=O)c1ccccc1)c1ccccc1` (stereo unspecified): the growth inhibition in assay [1] was 8%; in assay [2], -24.4%; in assay [3] it was 3.1%; in assay [4], -30.3%; in assay [5] it was 0.4%; in assay [6], 2.75%.

`CCOCCOC(=O)Nc1ccc(C)c(NC(=O)OCCOCC)c1`: the growth inhibition in assay [1] was -0.55%; in assay [2], -18.8%; in assay [3], 8.65%; in assay [4], 4.45%; in assay [5], 5.35%; in assay [6] it was -4.8%.

As for `O=C1CNS(=O)(=O)N1`, the growth inhibition in assay [1] was -18.9%; in assay [2], 8.45%; in assay [3] it was -16.5%; in assay [4] it was 10.2%; in assay [5] it was -16.4%; in assay [6], -7.85%.

As for `CN(C)c1ccc(/C=C/C=C(/C#N)c2ccccc2)cc1`, the growth inhibition is 14.8% in assay [1]; 8.5% in assay [2]; 2.9% in assay [3]; 32.2% in assay [4]; 24.3% in assay [5]; 2.65% in assay [6].
